For 36 compounds, composite z-score results are on record in PubChem BioAssay.

Epidermal growth factor receptor (Homo sapiens), sequence (P00533 whole entry, looked up): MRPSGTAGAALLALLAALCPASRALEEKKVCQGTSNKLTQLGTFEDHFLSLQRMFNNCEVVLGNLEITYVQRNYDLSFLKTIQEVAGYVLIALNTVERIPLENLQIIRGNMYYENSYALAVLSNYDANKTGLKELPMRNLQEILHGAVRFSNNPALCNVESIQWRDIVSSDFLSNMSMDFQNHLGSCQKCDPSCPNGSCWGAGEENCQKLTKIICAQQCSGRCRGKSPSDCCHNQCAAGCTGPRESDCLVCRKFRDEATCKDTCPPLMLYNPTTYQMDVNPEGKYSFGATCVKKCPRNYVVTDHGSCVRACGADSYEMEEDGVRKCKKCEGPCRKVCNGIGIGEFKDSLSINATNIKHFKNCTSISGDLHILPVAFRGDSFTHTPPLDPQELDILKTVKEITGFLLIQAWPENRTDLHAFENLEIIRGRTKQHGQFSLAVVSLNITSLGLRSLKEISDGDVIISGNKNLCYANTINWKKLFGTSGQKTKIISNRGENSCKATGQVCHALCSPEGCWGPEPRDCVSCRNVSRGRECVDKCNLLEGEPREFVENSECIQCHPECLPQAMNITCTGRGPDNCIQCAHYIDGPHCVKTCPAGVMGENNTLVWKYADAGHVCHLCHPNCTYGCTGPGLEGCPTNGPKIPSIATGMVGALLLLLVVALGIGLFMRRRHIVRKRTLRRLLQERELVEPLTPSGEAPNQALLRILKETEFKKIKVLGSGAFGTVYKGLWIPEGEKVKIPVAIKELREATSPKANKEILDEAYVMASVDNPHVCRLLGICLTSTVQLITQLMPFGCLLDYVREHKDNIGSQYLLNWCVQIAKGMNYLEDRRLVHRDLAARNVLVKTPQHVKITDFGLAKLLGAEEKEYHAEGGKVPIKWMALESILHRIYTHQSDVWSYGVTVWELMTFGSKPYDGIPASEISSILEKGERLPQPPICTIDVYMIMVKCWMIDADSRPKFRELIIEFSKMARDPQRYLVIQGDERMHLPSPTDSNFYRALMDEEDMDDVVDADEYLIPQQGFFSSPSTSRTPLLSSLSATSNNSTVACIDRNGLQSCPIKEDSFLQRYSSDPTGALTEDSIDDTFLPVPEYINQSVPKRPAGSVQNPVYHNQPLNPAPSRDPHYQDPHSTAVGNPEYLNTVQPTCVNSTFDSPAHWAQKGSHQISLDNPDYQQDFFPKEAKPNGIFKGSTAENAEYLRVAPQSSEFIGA

One experiment concerns the target Epidermal growth factor receptor (Homo sapiens) (UniProt P00533). The experiment can be described thus: compounds binding epidermal growth factor receptor – biochemical, small-molecule microarray, 635 nm fluorescence, primary screen (AID 1104).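 Note: score merges 667 nm emission intensity with spot signal to noise over triplicate slides.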 To be noted: EGFR binding, higher = more signal.
Turning to `CCOC(=O)[C@H](CC(C)C)NC(=O)CCC1CC(OC(=O)NCCc2ccc(F)cc2)CC2(CCCC(COC(=O)NCCOC)O2)O1` (stereo partly drawn), the composite z-score worked out at 0.633.
In turn, `CCN1C(=O)[C@H]2[C@H]3[C@H](O)[C@H](O)CC(=NOC(C)CN4CCCc5nc(C)c(C)cc54)[C@@H]3CC[C@H]2C1=O` (stereo partly drawn) gave a composite z-score of 0.692.
On the same count and under the same terms, under `CC(C)=CCCC(C)=CCON=C1[C@H]2CCn3c(=O)n(-c4ccccc4)c(=O)n3[C@H]2[C@H](O)[C@@H]2O[C@H]12` stands 0.752; under `O=C1C=C[C@@H](O)[C@@H]2[C@@H]3C(=O)N(Cc4ccccc4)C(=O)[C@@H]3CC[C@@H]12`, 0.552; under `CCCCOC(OCCCC)C(O)CSc1ccc2ccccc2c1` (stereo not drawn), 0.549.
Compound `CC[C@@H](c1ccccc1)n1c(=O)n2n(c1=O)[C@H]1[C@H](O)[C@@H]3O[C@@H]3C(=NOCc3ccccc3)[C@H]1CC2` returned a composite z-score of 0.123.
In turn, `CC(CCN1CCCc2nc(C)c(C)cc21)=NOC[C@@H](C)[C@H](OCc1ccccc1)C(C)C` yielded a composite z-score of -0.771.

For another experiment, the target named is Follistatin-related protein 3 (Homo sapiens) (UniProt O95633). Put plainly: compounds binding follistatin-related protein 3 – biochemical, small-molecule microarray, 635 nm fluorescence, primary screen (AID 1105).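 Note: score merges emission near 667 nm and signal to noise per printed spot across three slides.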 Particulars: FSTL3 binding, higher = more signal.
Follistatin-related protein 3 (Homo sapiens), sequence (O95633 whole entry, looked up): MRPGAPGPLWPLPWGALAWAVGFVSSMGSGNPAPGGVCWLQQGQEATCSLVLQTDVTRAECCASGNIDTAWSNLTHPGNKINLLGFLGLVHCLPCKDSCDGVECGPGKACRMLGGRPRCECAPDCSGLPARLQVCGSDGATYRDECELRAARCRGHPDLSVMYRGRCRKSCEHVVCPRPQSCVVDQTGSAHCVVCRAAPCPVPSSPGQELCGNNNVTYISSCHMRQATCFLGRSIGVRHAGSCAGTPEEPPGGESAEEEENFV
In turn, `CC(C)CN1CCc2nc(-c3ccccc3)c3c(c2C1)CO[C@@H](C)C3` registered a composite z-score of 1.05.
`COCC#Cc1ccc([C@@H]2N[C@H](C(=O)O)CC[C@H]2C)cc1` had a composite z-score of 0.246.
`C[C@@H](c1ccccc1)N1C(=O)[C@H]2[C@H]3[C@H](O)[C@H](O)CC(=NOC[C@@H](O)COCc4ccco4)[C@H]3CC[C@H]2C1=O` came in with a composite z-score of 1.14.
`CCOC(=O)[C@H](CC(C)C)NC(=O)CCC1CC(OC(=O)NCc2ccc3c(c2)OCO3)CC2(CCCC(COC(=O)NCCc3ccc(Cl)cc3)O2)O1` (stereo partly drawn) had a composite z-score of 0.829.
On the same count and under the same terms, the figure for `C#CCCCON=C1C[C@@H](O)[C@@H](O)[C@@H]2[C@@H]3C(=O)N(C4CCCCC4)C(=O)[C@@H]3CC[C@@H]12` is 0.556; for `CC(C)=CCCC(C)=CCON=C1C[C@@H](O)[C@@H](O)[C@@H]2[C@@H]3C(=O)N(c4cccc(Oc5ccccc5)c4)C(=O)[C@@H]3CC[C@H]12` it is 0.751.
Take `COc1ccc(O[C@H]2C=C[C@@H](C#Cc3ccccc3)O[C@@H]2CO)cc1`: the composite z-score was -0.0229.
As for `CCCNC(=O)OC[C@H]1O[C@H](CCON=C[C@@H](NS(=O)(=O)c2ccc(C)cc2)[C@H](C)C=CCC(=O)OC)C=C[C@@H]1Oc1ccc(OC)cc1`, the composite z-score was -0.293.
Turning to `COC(=O)[C@H](C)NC(=O)CCC1CC(OC(=O)NCc2cccc3ccccc23)CC2(CCCC(COC(=O)NCCCN3CCCC3=O)O2)O1` (stereo partly drawn), the composite z-score was 0.91.
In turn, `COC(=O)[C@H](C)NC(=O)CCC1CC(OC(=O)NCCc2ccc(F)cc2)CC2(CCCC(COC(=O)NCC3CCCCC3)O2)O1` (stereo partly drawn) displayed a composite z-score of 1.08.
Take `COC(=O)[C@H](C)NC(=O)CCC1CC(OC(=O)NCc2ccc3c(c2)OCO3)CC2(CCCC(COC(=O)NCCc3ccc(Cl)cc3)O2)O1` (stereo partly drawn): the composite z-score is 0.762.
Turning to `COc1ccc(COC(=O)NN=C2C[C@@H](O)[C@@H](O)[C@@H]3[C@@H]4C(=O)N([C@@H](C)c5ccccc5)C(=O)[C@@H]4CC[C@@H]23)cc1`, the composite z-score was found to be 0.192.
In turn, `COc1ccc(O[C@H]2C=C[C@@H](c3ccccc3)O[C@@H]2COC(=O)CCC(C)=NOC[C@@H](O)COCc2ccco2)cc1` displayed a composite z-score of -2.9.
As to `CCN1C(=O)[C@H]2[C@H]3[C@H](O)[C@H](O)CC(=NOCC(C)C)[C@H]3CC[C@H]2C1=O`, the composite z-score came to 0.732.
Still for that read-out and setting: the figure for `CC(=O)OC[C@H]1O[C@H](C#CCC2CCCCC2)C=C[C@@H]1OC(C)=O` is 0.674; for `CCN1C(=O)[C@H]2[C@H]3[C@H](O)[C@H](O)CC(=NOC[C@@H](O)[C@H]4O[C@@H]5OC(C)(C)O[C@@H]5[C@H]4O)[C@@H]3CC[C@H]2C1=O` it is 0.24.
Still for that read-out and setting: under `C[C@@H]1CC[C@@H](C(=O)O)N[C@H]1c1cccc(N2CCOCC2)c1` stands 0.409; under `CCOC(=O)NN=C1C[C@@H](O)[C@@H](O)[C@@H]2[C@@H]3C(=O)N(c4ccc(F)cc4F)C(=O)[C@@H]3CC[C@H]12`, 0.438; under `CCC1=NOC(CCC2CC(OC(=O)NCc3cccc4c3OCO4)CC3(CCCC(COC(=O)NCCc4ccc(Cl)cc4)O3)O2)C1` (stereo not drawn), 0.147.
Regarding `CCOC(=O)CCN1C(=O)[C@H]2[C@H]3[C@H](O)[C@H](O)CC(=NO[C@@H]4O[C@H](CO)[C@@H](O)[C@H](O)[C@H]4O)[C@@H]3CC[C@H]2C1=O`, the composite z-score amounted to 1.37.
As for `CCOC(=O)[C@H](CC(C)C)NC(=O)CCC1CC(OC(=O)NCc2ccc3c(c2)OCO3)CC2(CCCC(COC(=O)NCc3ccccc3)O2)O1` (stereo partly drawn), the composite z-score stood at 0.675.
The same measure, in the same setting: the figure for `CC(C)C(=O)N[C@H]1CCCN1C(=O)C=Cc1ccccc1` is 0.722; for `COC(=O)[C@H](C)NC(=O)CCC1CC(OC(=O)NCc2cccc3ccccc23)CC2(CCCC(COC(=O)NCc3ccccc3)O2)O1` (stereo partly drawn) it is 0.918; for `CCOC(=O)[C@H](CC(C)C)NC(=O)CCC1CC(OC(=O)NCCc2ccc(F)cc2)CC2(CCCC(COC(=O)NCc3cccc4ccccc34)O2)O1` (stereo partly drawn) it is 0.135.
`COC(=O)CC=C[C@@H](C)[C@@H](C=NOC(C)CN1CCCCc2nc(C)c(C)cc21)OC` (stereo partly drawn): the composite z-score stood at 0.975.
As for `CCN1C(=O)[C@H]2[C@H]3[C@H](O)[C@H](O)CC(=NOC[C@@H](O)COCc4ccco4)[C@H]3CC[C@H]2C1=O`, the composite z-score was determined as 0.757.
With `COCCNC(=O)OCC1CCCC2(CC(OC(=O)NCc3cccc4ccccc34)CC(CCC(=O)N[C@@H](C)C(=O)OC)O2)O1` (stereo partly drawn), the composite z-score was 0.781.
On the same count and under the same terms, the figure for `CC(=O)OC[C@H]1O[C@@H](ON=C(C)CCN2CCCCc3nc(C)c(C)cc32)[C@H](OC(C)=O)[C@@H](OC(C)=O)[C@@H]1OC(C)=O` is 1.28.
The same measure, in the same setting: under `O=C1C=C[C@@H](O)[C@@H]2[C@@H]3C(=O)N(c4cccc(Oc5ccccc5)c4)C(=O)[C@@H]3CC[C@@H]12` stands 0.438; under `CCOC(=O)[C@H](CC(C)C)NC(=O)CCC1CC(OC(=O)NCCc2ccc(F)cc2)CC2(CCCC(COC(=O)NCCOC)O2)O1` (stereo partly drawn), 1.36; under `CCN1C(=O)[C@H]2[C@H]3[C@H](O)[C@H](O)CC(=NOC(C)CN4CCCc5nc(C)c(C)cc54)[C@@H]3CC[C@H]2C1=O` (stereo partly drawn), 0.783.
For `CC(C)=CCCC(C)=CCON=C1[C@H]2CCn3c(=O)n(-c4ccccc4)c(=O)n3[C@H]2[C@H](O)[C@@H]2O[C@H]12`, the composite z-score was found to be 1.25.
With `O=C1C=C[C@@H](O)[C@@H]2[C@@H]3C(=O)N(Cc4ccccc4)C(=O)[C@@H]3CC[C@@H]12`, the composite z-score turned out to be 0.353.
In turn, `CCCCOC(OCCCC)C(O)CSc1ccc2ccccc2c1` (stereo not drawn) came in with a composite z-score of 0.589.
On to `CC[C@@H](c1ccccc1)n1c(=O)n2n(c1=O)[C@H]1[C@H](O)[C@@H]3O[C@@H]3C(=NOCc3ccccc3)[C@H]1CC2`, for which the composite z-score worked out at 0.489.
Take `CC(CCN1CCCc2nc(C)c(C)cc21)=NOC[C@@H](C)[C@H](OCc1ccccc1)C(C)C`: the composite z-score is -0.413.
